Seven compounds from PubChem BioAssay (Tox21) can be followed below.

Assay [1] addresses Luciferin 4-monooxygenase (Photinus pyralis) (UniProt P08659). As to the kind of experiment: qHTS assay to identify small molecule inhibitors of firefly luciferase (AID 1224835). Further: nearly all actives have a fitted effect of over 25% in size. An outline of the steps: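 Inhibition of purified Photinus luciferase is measured by luminescence. Substrate levels (D-luciferin, ATP) sit at their KM values. Each compound is tested in a concentration series.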

Assay [2] is described as follows: qHTS assay to identify small molecule agonists of the constitutive androstane receptor (CAR) signaling pathway - cell viability counter screen (AID 1224836). Further: nearly all actives have a fitted effect of over 45% in size. An outline of the steps: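 Multiplexed viability check: HepG2-CYP2B6-hCAR cells, 15-point compound dosing, 0.75 uM PK11195 final, 23 h at 37 C, CellTiter-Fluor fluorescence.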
A short description of assay [3]: qHTS assay to identify small molecule antagonists of the constitutive androstane receptor (CAR) signaling pathway - cell viability counter screen (AID 1224837). Further: nearly all actives have a fitted effect of over 45% in size. In outline:
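HepG2 cells stably expressing hCAR and a CYP2B6-2.2kb reporter were plated and pre-incubated 4 hr at 37 C/5% CO2, then given compounds at 15 concentrations plus 50 nM CITCO (final). After 23 hr, viability was read by CellTiter-Fluor fluorescence.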
In general terms: qHTS replaces the single test concentration by a dilution series.

The target in assay [4] is Nuclear receptor subfamily 1 group I member 3 (Homo sapiens) (UniProt Q14994). As to the kind of experiment: qHTS assay to identify small molecule antagonists of the constitutive androstane receptor (CAR) signaling pathway (AID 1224838). Further: nearly all actives have a fitted effect of over 40% in size. Further: potency means the concentration at half of the fitted maximal effect. In outline: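 HepG2 cells stably co-transfected with hCAR and a CYP2B6-2.2kb luciferase reporter were seeded 4 h before compound addition at 15 concentrations. Cells were stimulated with 50 nM CITCO (final) for 24 h at 37 C; luciferase luminescence was then read.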

Assay [5] has the same target. As to the kind of experiment: qHTS assay to identify small molecule agonists of the constitutive androstane receptor (CAR) signaling pathway (AID 1224839). Further: nearly all actives have a fitted effect of over 15% in size. In outline:
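Using human hepatoma HepG2 cells engineered with hCAR and a CYP2B6-2.2kb reporter, 15-concentration compound series were incubated 24 h alongside PK11195 at 0.75 uM final, with luminescence quantified afterwards.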

Assay [6] in a line: qHTS assay to identify small molecule antagonists of the estrogen related receptor signaling pathway with the pleiotropic PPARgamma coactivator (PGC) from Tox21 10K library - cell viability counter screen (AID 1224840; active means well fitted cell-killing curve with a large enough effect in the repeat runs, not every such curve was filed as active; further: nearly all actives have a fitted effect of over 40% in size). An outline of the steps:
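PGC/ERR cells were seeded at 2,000 cells/well and left 6 hours at 37 C/5% CO2 before pin-tool addition of compounds in DMSO. After 17.5 hours at 37 C, CellTiter-Fluor was added and fluorescence read 30 minutes later.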

Assay [7] is described as follows: qHTS assay to identify small molecule antagonists of the estrogen related receptor signaling pathway with the pleiotropic PPARgamma coactivator (PGC) from Tox21 10K library (AID 1224841; call rule not given here; further: actives are mostly falling curves and most rising ones were filed inactive; nearly all actives have a fitted effect of over 50% in size). An outline of the steps:
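PGC/ERR reporter cells were seeded at 2,000 cells/well and held 6 hours at 37 C/5% CO2 before pin-tool addition of compounds in DMSO. After 18 hours at 37 C, One-Glo was added and luminescence read after 30 minutes at room temperature.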

A short description of assay [8]: qHTS assay to identify small molecule agonists of the estrogen related receptor signaling pathway with the pleiotropic PPARgamma coactivator (PGC) from Tox21 10K library (AID 1224842). Further: nearly all actives have a fitted effect of over 15% in size. An outline of the steps:
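Luminescence from One-Glo (30 min, room temperature) measured after PGC/ERR cells had 18 h at 37 C with pinned compound (23 nL in DMSO). Cells had been seeded at 2,000 per well and pre-incubated 6 h.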

Assay [9] deals with Thyrotropin receptor (Homo sapiens) (UniProt P16473). Briefly: qHTS assay to identify small molecule agonists of the thyroid stimulating hormone receptor (TSHR) signaling pathway (AID 1224843; calls by dose curve; further: nearly all actives have a fitted effect of over 45% in size). In outline: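 Screening of the Tox21 10K collection used HEK293 cells engineered with TSHR at 800 cells per well. After a 30-min room-temperature compound exposure, HTRF cAMP reagents were added and fluorescence recorded 1 h later.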

Assay [10] is described as follows: qHTS assay to identify small molecule agonists of the hypoxia (HIF-1) signaling pathway - cell viability counter screen (AID 1224844; calls by dose curve; further: nearly all actives have a fitted effect of over 50% in size; further: potency means the concentration at half of the fitted maximal effect). An outline of the steps: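 HRE-bla ME-180 cells in medium with 0.5% dialyzed FBS were preincubated 5 hrs at 37C, exposed to compounds for 17 hrs, then viability was read as CellTiter-Glo luminescence after 30 min at room temperature, in the reporter wells.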

The nature of assay [11]: qHTS assay to identify small molecule agonists of H2AX (AID 1224845; active means well fitted activation curve with a large enough effect in the signal ratio in the repeat runs, not every such curve was filed as active; the % refers to the signal ratio). In outline:
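Phospho-H2AX Ser139 measured by HTRF (ex 320 nm; em 665 and 620 nm) after 24 hr antibody incubation. Compounds, 15 concentrations, 0.76% DMSO, were applied to CHO-K1 cells for 3hr at 37C before lysis.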

A short description of assay [12]: qHTS assay to identify small molecule agonists of the hypoxia (HIF-1) signaling pathway (AID 1224846; active means well fitted activation curve with a large enough effect in the signal ratio in the repeat runs, not every such curve was filed as active; the % refers to the signal ratio). An outline of the steps: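 HRE-bla ME-180 cells (beta-lactamase reporter under hypoxia response element) were plated at 2,000 cells/well in medium with 0.5% dialyzed FBS, rested 5 hrs, then given compounds in DMSO for 17 hrs at 37C, 5% CO2. Reporter induction was read with CCF4-AM FRET substrate.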

The nature of assay [13]: qHTS assay to identify small molecule agonists of H2AX - cell viability counter screen (AID 1224847; calls by dose curve; further: nearly all actives have a fitted effect of over 30% in size; further: potency means the concentration at half of the fitted maximal effect;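 on activity change, negative = cytotoxicity: wild-type CHO-K1 cells; top concentration of the series differs between compounds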). An outline of the steps: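 After overnight plating of 1000 CHO-K1 cells per well, a 15-concentration compound series was applied for 3 hr at 37C. Luminescence from CellTiter-Glo, read following 30 min at room temperature, reflected cell viability.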
The nature of assay [14]: qHTS assay to identify small molecule antagonists of the estrogen related receptor (ERR) signaling pathway from Tox21 library (AID 1224848). Further: nearly all actives have a fitted effect of over 50% in size. In outline:
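Antagonist-mode screen of the Tox21 10K library in an NTP-provided ERR reporter cell line; 18 h compound exposure at 37 C, luminescence measured with ONE-Glo.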

Assay [15] in a line: qHTS assay to identify small molecule agonists of the estrogen related receptor (ERR) signaling pathway from Tox21 library (AID 1224849; calls by dose curve; further: nearly all actives have a fitted effect of over 15% in size). Conditions: ERR reporter cell line, ONE-Glo luciferase, 18 h; at 92.4 µM (top of the series) unless noted. In outline:
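ERR reporter cell line (NTP) seeded, rested 6 h at 37 C/5% CO2, then pinned with Tox21 compounds in DMSO. After 18 h at 37 C, ONE-Glo luciferase luminescence was read following 30 min at room temperature.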

Assay [16] is described as follows: qHTS RealTime-Glo MT Cell Viability Assay in HepG2 cells - 24 hour (AID 1224867). Further: nearly all actives have a fitted effect of over 50% in size. An outline of the steps:
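qHTS, HepG2, 600 cells/well, RealTime-Glo (NanoLuc + prosubstrate) added with cells; 5 h preincubation; DMSO compound addition; 37 C; luminescence at 0/8/16/24/32/40 h.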

Assay [17] can be described thus: qHTS RealTime-Glo MT Cell Viability Assay in HEK293 cells - 32 hour (AID 1224868). An outline of the steps:
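Assay medium contained NanoLuc luciferase plus cell-permeant prosubstrate, added with HEK293 cells at 600 cells/well. After 5 h at 37 C/5% CO2 compounds were added; plates stayed at 37 C for 40 h with serial luminescence reads.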

Assay [18] is described as follows: A CellTox Green Cytotoxicity Assay to monitor cytotoxicity in HEK293 cells - 0 hour (AID 1224869). Further: nearly all actives have a fitted effect of over 50% in size. An outline of the steps:
(§1)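 HEK293 cells premixed with CellTox Green dye were seeded at 600 cells/well and left 5 h at 37 C/5% CO2 before pin transfer of 23 nL compound in DMSO. Fluorescence from dye bound to dead-cell DNA was read during 40 h treatment.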

Assay [19] can be described thus: qHTS RealTime-Glo MT Cell Viability Assay in HepG2 cells - 40 hour (AID 1224870). Further: nearly all actives have a fitted effect of over 50% in size. In outline:
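Real-time viability: cells seeded at 600 per well together with NanoLuc and cell-permeant prosubstrate, compounds added after 5 h incubation. Luminescence tracked at 0, 8, 16, 24, 32 and 40 h of exposure.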

The nature of assay [20]: A CellTox Green Cytotoxicity Assay to monitor cytotoxicity in HEK293 cells - 40 hour (AID 1224871). Further: nearly all actives have a fitted effect of over 45% in size. Further: potency means the concentration at half of the fitted maximal effect. In outline: as §1

A number with no mark means an inactive call. Inconclusive results are not listed. Calls of active or inactive are those of the source. Unless noted, the call rests on the fitted dose curve; in most records, active means well fitted curve in the direction sought with a large enough effect in the repeat runs; inconclusive means weak or mixed curves; inactive means no such curve, though single readings can be large; an effect the other way counts as inactive or inconclusive.
On the % scale 0 is the no-effect control and ±100 the full control effect.

Luciferin 4-monooxygenase (Photinus pyralis), sequence (P08659 whole entry, looked up): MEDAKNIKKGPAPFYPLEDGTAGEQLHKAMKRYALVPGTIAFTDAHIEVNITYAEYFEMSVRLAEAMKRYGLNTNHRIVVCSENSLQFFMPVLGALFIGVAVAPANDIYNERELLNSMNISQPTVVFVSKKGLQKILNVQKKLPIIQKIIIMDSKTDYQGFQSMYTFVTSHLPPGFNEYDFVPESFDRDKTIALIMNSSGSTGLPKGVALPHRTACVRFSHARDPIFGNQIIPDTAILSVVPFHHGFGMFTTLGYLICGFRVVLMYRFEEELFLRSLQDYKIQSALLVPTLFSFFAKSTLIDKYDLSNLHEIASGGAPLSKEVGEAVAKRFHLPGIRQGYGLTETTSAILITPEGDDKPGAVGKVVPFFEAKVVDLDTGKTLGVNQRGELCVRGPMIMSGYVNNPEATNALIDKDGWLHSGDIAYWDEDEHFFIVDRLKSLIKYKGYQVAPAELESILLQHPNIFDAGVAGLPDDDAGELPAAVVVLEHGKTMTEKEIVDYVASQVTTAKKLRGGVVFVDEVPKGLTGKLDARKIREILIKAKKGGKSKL
Thyrotropin receptor (Homo sapiens), sequence (P16473 whole entry, looked up): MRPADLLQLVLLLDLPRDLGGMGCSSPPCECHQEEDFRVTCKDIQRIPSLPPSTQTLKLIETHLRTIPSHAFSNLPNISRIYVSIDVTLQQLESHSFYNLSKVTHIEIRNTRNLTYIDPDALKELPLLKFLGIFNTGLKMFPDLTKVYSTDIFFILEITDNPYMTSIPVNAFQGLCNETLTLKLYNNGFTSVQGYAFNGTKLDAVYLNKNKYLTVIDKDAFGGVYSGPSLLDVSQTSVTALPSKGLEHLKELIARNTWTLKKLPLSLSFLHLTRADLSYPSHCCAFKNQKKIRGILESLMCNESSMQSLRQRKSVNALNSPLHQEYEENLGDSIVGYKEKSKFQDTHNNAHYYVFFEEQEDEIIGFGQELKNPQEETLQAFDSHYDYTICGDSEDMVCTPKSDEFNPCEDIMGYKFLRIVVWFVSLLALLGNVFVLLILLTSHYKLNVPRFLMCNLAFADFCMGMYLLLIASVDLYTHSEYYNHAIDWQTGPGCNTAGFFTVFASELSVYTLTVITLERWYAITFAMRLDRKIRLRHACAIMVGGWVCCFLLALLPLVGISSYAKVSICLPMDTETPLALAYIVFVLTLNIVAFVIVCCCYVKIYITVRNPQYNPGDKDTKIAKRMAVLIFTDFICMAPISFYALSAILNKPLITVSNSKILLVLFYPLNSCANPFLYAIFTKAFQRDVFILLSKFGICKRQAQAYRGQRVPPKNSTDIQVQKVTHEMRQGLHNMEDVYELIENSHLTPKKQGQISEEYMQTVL
Nuclear receptor subfamily 1 group I member 3 (Homo sapiens), sequence (Q14994 whole entry, looked up): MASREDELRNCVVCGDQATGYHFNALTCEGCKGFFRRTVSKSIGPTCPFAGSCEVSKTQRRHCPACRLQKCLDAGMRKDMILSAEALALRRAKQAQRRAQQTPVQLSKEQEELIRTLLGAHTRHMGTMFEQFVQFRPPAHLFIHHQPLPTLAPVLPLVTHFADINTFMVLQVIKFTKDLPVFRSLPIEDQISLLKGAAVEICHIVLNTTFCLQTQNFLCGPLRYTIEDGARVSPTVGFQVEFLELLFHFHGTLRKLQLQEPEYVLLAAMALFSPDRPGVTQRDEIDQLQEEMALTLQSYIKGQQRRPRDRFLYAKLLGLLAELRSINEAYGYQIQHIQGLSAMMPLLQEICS

In the case of `CC(COC(=O)c1ccccc1)OC(=O)c1ccccc1` (stereo not drawn), the Potency result in assay [1], in [2], in assay [3], in assay [4], in assay [5] and in [6] was “inactive” in each case. Also, the Potency entry in assay [7], in [8], in assay [9], in assay [10], in assay [11] and in [13] was “inactive” in each case. The Potency result in assay [14], in assay [16], in [17], in [18], in [19] and in assay [20] was “inactive” throughout. Further, the result in assay [12] was inactive. The activity change, positive = activation in [15] was 6.72%.
As to `CCOC(=O)[C@@](C)(N)Cc1ccc(O)c(O)c1`, the Potency entry in assay [1], in assay [2], in assay [3], in [4], in assay [5] and in [6] was “inactive” in each case. Besides, the Potency result in assay [7], in assay [8], in assay [9], in [13], in assay [14] and in [16] was “inactive” each time. Besides, the Potency result in assay [17], in [18], in assay [19] and in [20] was “inactive” each time. The activity change, positive = activation in [15] was -0.831% [at 42.5 µM].
As to `CC(=O)Oc1ccc(C2(c3ccc(OC(C)=O)cc3)C(=O)Nc3ccccc32)cc1`, the Potency entry in assay [1], in assay [2], in [3], in assay [5], in assay [6] and in [7] was “inactive” in each case. The Potency result in assay [8], in assay [9], in [11], in [13], in assay [14] and in [16] was “inactive” each time. Also, the Potency entry in assay [17], in assay [18], in assay [19] and in [20] was “inactive” each time. The Potency in assay [4] was 0.168 µM (active); in assay [10] it was 0.0425 µM (active). Besides, the activity change, positive = activation in assay [15] is -9.03% [at 42.5 µM].
As for `O=C1OC(=O)c2cccc3cccc1c23`, the Potency result in assay [1], in [2], in assay [3], in [4], in [5] and in [6] was “inactive” each time. In addition, the Potency entry in assay [7], in assay [8], in assay [10], in assay [14], in [16] and in [17] was “inactive” throughout. The Potency entry in assay [18], in assay [19] and in assay [20] was “inactive” in each case. In addition, in assay [12], the compound was classed as inactive. Further, in assay [15], the activity change, positive = activation was -2.65%.
Consider `C=CC(=C)CC/C=C(\C)CCC=C(C)C`, for which the activity change, negative = inhibition in assay [1] is 0.425% [at 23.6 µM]. In addition, the viability change, negative = cytotoxic is 4.77% [at 19 µM] in [2] and -0.28% [at 19 µM] in assay [6]. Also, the activity change, negative = cytotoxicity was -2.25% [at 19 µM] in assay [3], 1.43% [at 15.8 µM] in assay [10], 2.41% [at 31.6 µM] in [13] and 0.599% [at 15.8 µM] in assay [16]. Further, the activity, negative = inhibition is 8.18% [at 19 µM] in [4], 0% [at 19 µM] in assay [7] and -7.19% [at 19 µM] in assay [14]. The activation in assay [5] was 4.39% [at 19 µM]; in assay [8] it was 0% [at 19 µM]; in assay [9], -0.893% [at 19 µM]; in assay [12] it was -0.763% [at 15.8 µM]. For the same compound, the activation (H2AX phosphorylation) in [11] is -0.467% [at 31.6 µM]. For the same compound, in assay [15], the activity change, positive = activation is -3.55% [at 19 µM]. The activity change, negative = cytotoxic was -12.8% [at 15.8 µM] in assay [17] and -6.2% [at 15.8 µM] in [19]. In addition, the cytotoxicity in [18] is 0.448% [at 15.8 µM]. Besides, the cytotoxicity increase in [20] is 4.27% [at 15.8 µM].
Take `CN1CN(C)CN(C)C1`: the Potency result in [1], in assay [2], in assay [3], in [4], in assay [5] and in [6] was “inactive” throughout. Also, the Potency result in assay [7], in assay [8], in assay [9], in assay [10], in assay [11] and in [14] was “inactive” throughout. The Potency entry in assay [16], in assay [17], in assay [18], in assay [19] and in [20] was “inactive” each time. Besides, in assay [12], the compound was called inactive. Further, in [15], the activity change, positive = activation is 7.33%.
On to `CCCC(CC)CCCCCCCN` (stereo not drawn), for which the Potency result in assay [1], in assay [2], in assay [3], in [4], in assay [5] and in assay [6] was “inactive” in each case. For the same compound, the Potency result in assay [7], in assay [8], in assay [11], in assay [16], in [18] and in [19] was “inactive” each time. In addition, the figures for the Potency in [10], in assay [13] and in assay [20] were 50.2 µM (active), 103 µM (active) and 50.2 µM (active), respectively. In addition, the activity change, positive = activation in [15] was -20.1%.
